The values that follow come from the supplement of paper PMC12645437, “Orthogonal IMiD-Degron Pairs Induce Selective Protein Degradation in Cells” (ACS Chemical Biology, 2025).

This assay deals with T1, CRBN, Q96SW2.
T1 chain: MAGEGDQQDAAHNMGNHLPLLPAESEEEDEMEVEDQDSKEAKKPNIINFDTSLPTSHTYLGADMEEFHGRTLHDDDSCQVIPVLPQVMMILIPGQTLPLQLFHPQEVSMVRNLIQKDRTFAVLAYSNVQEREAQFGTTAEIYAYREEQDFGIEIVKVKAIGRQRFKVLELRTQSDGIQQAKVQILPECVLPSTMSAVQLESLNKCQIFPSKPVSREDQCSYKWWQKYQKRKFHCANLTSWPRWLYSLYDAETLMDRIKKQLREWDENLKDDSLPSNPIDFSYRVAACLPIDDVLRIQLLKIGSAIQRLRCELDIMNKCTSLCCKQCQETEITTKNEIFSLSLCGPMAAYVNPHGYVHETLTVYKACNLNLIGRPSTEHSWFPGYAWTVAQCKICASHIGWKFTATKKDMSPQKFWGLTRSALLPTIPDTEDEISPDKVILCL
The assay can be described thus: log2 fold change of degron read counts, EGFP-low vs EGFP+ sorted cells (limma voom), compound-induced degradation; higher = more compound-induced degradation of the degron-EGFP fusion; degrons are variants of IKZF1/3 zinc finger 2; compound dose not given here. As to conditions: Jurkat, 18 h.

[1] abbreviates: compound: compound 19 (5-tert-butyl-thalidomide).
The mark [2] stands for this setting: compound: compound 22 (5-morpholino-thalidomide).
The mark [3] stands for this setting: compound: compound 33 (diphenyl IMiD analogue).

The full ranking holds about 8,300 sequences; the median of “log2 fold change of degron read counts, EGFP-low vs EGFP+ sorted cells (limma voom), compound-induced degradation” is about -1.1, and the highest 2% start at about 3.2. This excerpt belongs to a sample that is enriched for the highest values.
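Also: pooled lentiviral library of zinc finger degron-EGFP fusions in mCherry-positive Jurkat cells, FACS-sorted after compound exposure, with degron abundance counted by next-generation sequencing.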

B1: 46F_47E_49D_50Q_52G_53A_54Y_55F_67L_, Q9UKT9 (peptide)
chain: FECDQCGAYFTQKGNLLRHIKL
As to B1, the “log2 fold change of degron read counts” value is -2.99 under setting [1], -3.59 under setting [2], -2.13 under setting [3] and -2.26 (compound: thalidomide).

B2: 46F_47G_49D_50Q_52G_53A_54T_55F_67L_, Q9UKT9 (peptide)
chain: FGCDQCGATFTQKGNLLRHIKL
For the sequence B2, the “log2 fold change of degron read counts” value was -1.78 under setting [1], -2.27 under setting [2], -1.3 under setting [3] and -2.71 (compound: thalidomide).

B3: 46F_47W_49E_50I_52G_53A_54F_55F_67L_, Q9UKT9 (peptide)
chain: FWCEICGAFFTQKGNLLRHIKL
As for B3, the “log2 fold change of degron read counts” value by setting is: under setting [1], 3.03; under setting [2], 3.13; under setting [3], 2.12; (compound: thalidomide) -0.452.

B4: 46F_47T_49P_50I_52G_53A_54I_55F_67L_, Q9UKT9 (peptide)
chain: FTCPICGAIFTQKGNLLRHIKL
For the sequence B4, the “log2 fold change of degron read counts” value runs as follows: under setting [1], -0.365; under setting [2], 1.34; under setting [3], 2.33; (compound: thalidomide) 2.71.

B5: 46F_47F_49D_50I_52G_53A_54L_55F_67L_, Q9UKT9 (peptide)
chain: FFCDICGALFTQKGNLLRHIKL
Consider B5, for which the “log2 fold change of degron read counts” value reads like this: under setting [1], 2.27; under setting [2], 1.43; under setting [3], 0.356; (compound: thalidomide) -1.44.

B6: 46F_47K_49P_50V_52G_53A_54E_55F_67L_, Q9UKT9 (peptide)
chain: FKCPVCGAEFTQKGNLLRHIKL
Turning to B6, the “log2 fold change of degron read counts” value runs as follows: under setting [1], -1.33; under setting [2], -1.7; under setting [3], -2.52; (compound: thalidomide) -0.999.

B7: 46F_47N_49N_50I_52G_53A_54A_55F_67L_, Q9UKT9 (peptide)
chain: FNCNICGAAFTQKGNLLRHIKL
Regarding B7, the “log2 fold change of degron read counts” value under setting [1] is 1.61, the “log2 fold change of degron read counts” value under setting [2] turned out to be 0.951, the “log2 fold change of degron read counts” value under setting [3] was 0.00357 and the “log2 fold change of degron read counts” value (compound: thalidomide) was -0.128.

B8: 46L_47H_49P_50I_52G_53F_54H_55C_67L_, Q9UKT9 (peptide)
chain: LHCPICGFHCTQKGNLLRHIKL
In the case of B8, the “log2 fold change of degron read counts” value runs as follows: under setting [1], 2.33; under setting [2], 2.45; under setting [3], 2.55; (compound: thalidomide) 1.95.

B9: 46L_47F_49P_50I_52G_53F_54H_55C_67L_, Q9UKT9 (peptide)
chain: LFCPICGFHCTQKGNLLRHIKL
Turning to B9, the “log2 fold change of degron read counts” value by setting is: under setting [1], 2.94; under setting [2], 3.37; under setting [3], 2.6; (compound: thalidomide) 1.88.

B10: 46L_47V_49P_50I_52G_53F_54H_55C_67L_, Q9UKT9 (peptide)
chain: LVCPICGFHCTQKGNLLRHIKL
In the case of B10, the “log2 fold change of degron read counts” value runs as follows: under setting [1], 0.161; under setting [2], 2; under setting [3], 1.81; (compound: thalidomide) 2.57.

B11: 46L_47Y_49P_50I_52G_53F_54H_55C_67L_, Q9UKT9 (peptide)
chain: LYCPICGFHCTQKGNLLRHIKL
For B11, the “log2 fold change of degron read counts” value was 3.13 under setting [1], 3.49 under setting [2], 2.61 under setting [3] and 1.83 (compound: thalidomide).

B12: 46L_47D_49P_50I_52G_53F_54H_55C_67L_, Q9UKT9 (peptide)
chain: LDCPICGFHCTQKGNLLRHIKL
Take B12: the “log2 fold change of degron read counts” value by setting is: under setting [1], 1.47; under setting [2], 0.38; under setting [3], 0.522; (compound: thalidomide) 1.41.

B13: 46L_47M_49P_50I_52G_53F_54H_55C_67L_, Q9UKT9 (peptide)
chain: LMCPICGFHCTQKGNLLRHIKL
Take B13: the “log2 fold change of degron read counts” value runs as follows: under setting [1], 0.0156; under setting [2], 1.21; under setting [3], 2.51; (compound: thalidomide) 2.06.

B14: 46L_47E_49P_50I_52G_53F_54H_55C_67L_, Q9UKT9 (peptide)
chain: LECPICGFHCTQKGNLLRHIKL
For B14, the “log2 fold change of degron read counts” value is, setting by setting: under setting [1], -0.151; under setting [2], -0.655; under setting [3], 1.91; (compound: thalidomide) 2.84.

B15: 46L_47Q_49P_50I_52G_53F_54H_55C_67L_, Q9UKT9 (peptide)
chain: LQCPICGFHCTQKGNLLRHIKL
On to B15, for which the “log2 fold change of degron read counts” value came to 0.55 under setting [1], 1.17 under setting [2], 1.51 under setting [3] and 3.3 (compound: thalidomide).

B16: 46L_47W_49P_50I_52G_53F_54H_55C_67L_, Q9UKT9 (peptide)
chain: LWCPICGFHCTQKGNLLRHIKL
In the case of B16, the “log2 fold change of degron read counts” value runs as follows: under setting [1], 2.74; under setting [2], 3.54; under setting [3], 2.74; (compound: thalidomide) 1.65.

B17: 46L_47S_49P_50I_52G_53F_54H_55C_67L_, Q9UKT9 (peptide)
chain: LSCPICGFHCTQKGNLLRHIKL
For B17, the “log2 fold change of degron read counts” value by setting is: under setting [1], 2.37; under setting [2], 2.02; under setting [3], 2.39; (compound: thalidomide) 2.28.

B18: 46L_47T_49P_50I_52G_53F_54H_55C_67L_, Q9UKT9 (peptide)
chain: LTCPICGFHCTQKGNLLRHIKL
Take B18: the “log2 fold change of degron read counts” value amounted to 1.1 under setting [1], 2.57 under setting [2], 2.47 under setting [3] and 2.78 (compound: thalidomide).

B19: 46L_47N_49P_50I_52G_53F_54H_55C_67L_, Q9UKT9 (peptide)
chain: LNCPICGFHCTQKGNLLRHIKL
B19: the “log2 fold change of degron read counts” value runs as follows: under setting [1], 1.34; under setting [2], 0.56; under setting [3], 0.934; (compound: thalidomide) 1.12.

B20: 46L_47A_49N_50Q_52G_53F_54R_55C_67L_, Q9UKT9 (peptide)
chain: LACNQCGFRCTQKGNLLRHIKL
Take B20: the “log2 fold change of degron read counts” value is -0.828 under setting [1], -1.5 under setting [2], -1.86 under setting [3] and -1.22 (compound: thalidomide).

B21: 46F_47S_49P_50I_52G_53R_54L_55F_67L_, Q9UKT9 (peptide)
chain: FSCPICGRLFTQKGNLLRHIKL
For the sequence B21, the “log2 fold change of degron read counts” value by setting is: under setting [1], -0.866; under setting [2], -1.05; under setting [3], 1.44; (compound: thalidomide) -0.361.

B22: 46F_47V_49P_50Q_52G_53A_54L_55F_67L_, Q9UKT9 (peptide)
chain: FVCPQCGALFTQKGNLLRHIKL
As to B22, the “log2 fold change of degron read counts” value is, setting by setting: under setting [1], -2.37; under setting [2], -1.48; under setting [3], -0.389; (compound: thalidomide) -0.926.

B23: 46F_47G_49E_50I_52G_53A_54W_55F_67L_, Q9UKT9 (peptide)
chain: FGCEICGAWFTQKGNLLRHIKL
For B23, the “log2 fold change of degron read counts” value is -0.259 under setting [1], -1.17 under setting [2], 0.513 under setting [3] and -0.936 (compound: thalidomide).

B24: 46F_47L_49P_50Q_52G_53A_54Q_55F_67L_, Q9UKT9 (peptide)
chain: FLCPQCGAQFTQKGNLLRHIKL
Regarding B24, the “log2 fold change of degron read counts” value runs as follows: under setting [1], -2.2; under setting [2], -2.3; under setting [3], 0.482; (compound: thalidomide) -0.585.

B25: 46F_47D_49N_50I_52G_53A_54I_55F_67L_, Q9UKT9 (peptide)
chain: FDCNICGAIFTQKGNLLRHIKL
For the sequence B25, the “log2 fold change of degron read counts” value runs as follows: under setting [1], -1.43; under setting [2], -1.22; under setting [3], -0.173; (compound: thalidomide) 0.319.

B26: 46F_47Y_49E_50I_52G_53H_54S_55F_67L_, Q9UKT9 (peptide)
chain: FYCEICGHSFTQKGNLLRHIKL
In the case of B26, the “log2 fold change of degron read counts” value reads like this: under setting [1], -2.01; under setting [2], -3.04; under setting [3], -1.92; (compound: thalidomide) -2.8.

B27: 46F_47V_49N_50Q_52G_53A_54G_55F_67L_, Q9UKT9 (peptide)
chain: FVCNQCGAGFTQKGNLLRHIKL
For the sequence B27, the “log2 fold change of degron read counts” value reads like this: under setting [1], -2.26; under setting [2], -1.63; under setting [3], -0.863; (compound: thalidomide) -1.05.

B28: 46F_47F_49E_50I_52G_53H_54V_55F_67L_, Q9UKT9 (peptide)
chain: FFCEICGHVFTQKGNLLRHIKL
On to B28, for which the “log2 fold change of degron read counts” value by setting is: under setting [1], -1.37; under setting [2], -1.97; under setting [3], -2.03; (compound: thalidomide) -1.87.
